Assay results reported in PubChem BioAssay AID1259415 (National Center for Advancing Translational Sciences (NCATS), 2018).
Several values for one entry are separate records, joined by “and”; a condition that tells them apart may be missing. Equal values may be shown once. The campaign covered roughly 410,000 compounds. About 18,000 (4.4%) were called active. Not shown: some 7% with an inconclusive outcome. This is one part of a sample in which actives are shown more often than they occur. A number with no mark means an inactive call. Rule as the data show it: active = activity change below about -60%; inconclusive = no clear call, values can overlap the other calls; inactive = above about -39%.

assay: qHTS Assay for inhibitors of the human cytomegalovirus (HCMV); conditions: HFF cells, HCMV-luciferase reporter, 72 h; at 57.5 µM; hits give low values
How it was run: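 Inhibition of viral replication was scored as loss of reporter luminescence in HFFs infected with HCMV-luciferase (MOI 1 PFU/cell) for 72 h; compounds tested at 2 doses, normalized to buffer and Salinomycin controls.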
% is scaled to controls: 0 for no effect and ±100 for the full control effect.

Compound	activity change, negative = inhibition
CC(=O)c1c(C)oc2ccc(NS(=O)(=O)c3ccccc3)cc12	-24.7%
CCCNC(=O)C1(C)CCCN(Cc2cccc(C(F)(F)F)c2)C1 (stereo unspecified)	-32.6%
Cc1cc(C)nc(-n2ncc3c2CC(c2ccc(C(C)C)cc2)CC3=O)n1 (stereo unspecified)	-22.8%
COc1ccc(-c2cc(NCc3ccc(F)cc3)n3cnnc3n2)cc1	-27.8%
COc1cccc2cc(-c3nc(Cl)c4c5c(sc4n3)CC(C)CC5)c(=O)oc12 (stereo unspecified)	7.76%
CC(=O)Nc1ccc(NC(=O)CCCc2nc(-c3ccc(C(C)(C)C)cc3)no2)cc1	-87.3% (active)
COc1ccccc1N(CC(=O)N/N=C(\C)c1ccccc1O)S(=O)(=O)c1ccc(C)cc1	-68.7% (active)
CCOc1ccc(NS(=O)(=O)c2ccc(Cl)c(C(=O)N(C)Cc3cccnc3)c2)cc1	-5.24%
O=C1NC(Nc2nc3ccccc3s2)(C(F)(F)F)C(=O)N1C1CCCCC1 (stereo unspecified)	-63.1% (active)
CSc1nnc(NC(=O)c2nc(S(=O)(=O)Cc3ccc(C)cc3)ncc2Cl)s1	-102% (active)
COc1ccccc1N1CCN(C2C(=O)c3ccccc3N2C(C)=O)CC1 (stereo unspecified)	0%
O=c1c2ccccc2ncn1CCc1ccncc1	16.6%
COc1ccc(CCNC(=O)COC(=O)Cc2cc(OC)c(OC)c(OC)c2)cc1	-11.8%
Cc1ccccc1N1CCN(C(=O)c2cccnc2)CC1	-6.56%
COC(=O)C1=C(C)N(C(C)c2ccccc2)C(=O)/C1=C\c1ccco1 (stereo unspecified)	29.2%
CC1=C(C(=O)N(C(C)C)C(C)C)CC(CC(=O)NCCCCc2ccccc2)C(=O)N1CCC1=CCCCC1 (stereo unspecified)	-112% (active)
O=C(/C=C/c1ccc([N+](=O)[O-])o1)NNC(=O)c1ccc(F)cc1	-99.5% (active)
Cc1ccc(C)c(N2CCN(C(=O)CN3C(=O)COc4ccc(S(=O)(=O)N5CCCCCC5)cc43)CC2)c1	-10.9%
CN1CCC2(CC1)NC(=O)NC2=O	7.02%

Compound	activity change, negative = inhibition
COc1cccc(CNC(=O)[C@@H]2CCCN2C(=O)[C@@H]2CCCN2C(=O)c2ccccc2)c1	-2.63%
CCc1ccc(NC(=O)c2cnc3c(-c4ccccc4)c(C)nn3c2C)cc1	-0.863%
CCCCOc1ccc(NC(=O)c2cc3c(n(-c4ccc(Cl)cc4)c2=O)CCCC3=O)cc1	14.9%
CCOc1ccccc1C(=O)Nc1ccc(S(=O)(=O)N2CCCCC2c2cccnc2)cc1 (stereo unspecified)	-33.6%
COc1ccc(NC(=O)Cn2c(=O)n(Cc3ccc(C(=O)NCc4ccccc4Cl)cc3)c(=O)c3ccccc32)cc1	-25.8%
CCn1c(SCC(=O)NC2CC2)nnc1-c1ccncc1	56.4%
Cc1cccc(Cc2c(C)nc3nc(SCc4ccccc4Cl)nn3c2C)c1	4.98%
Cc1nn(CC(=O)Nc2ccc(C#N)cc2)c(C)c1[N+](=O)[O-]	-33.6%
O=C(CCl)Nc1cccc(CP(=O)(c2ccccc2)c2ccccc2)c1	-108% (active)
O=C(O)c1ccc(Cn2cnc3c(=S)nc[nH]c32)cc1	1.65%
CCS(=O)(=O)N1CCc2cc(C(=O)NCc3ccc(OC)cc3)ccc21	21.8%
COc1ccc(-c2cn3nc(N4CCC(C(=O)Nc5cccc(C)c5C)CC4)sc3n2)cc1	0%
COc1ccc(S[C@]2(c3nc(C)no3)CC(=O)N(C(=O)C3CC3)[C@@H]2c2ccc(OC)cc2)cc1	-16.8%
COc1ccc2[nH]c3c(c2c1)CCN(C(=O)CCC1CCCC1)C3c1ccc(F)cc1 (stereo unspecified)	-81.8% (active)
Cc1ccc(-c2nnc(Nc3ccc(C(=O)N(C)C)cc3)c3ccccc23)cc1S(N)(=O)=O	-17.4%
C/C(=N\NC(=O)c1cc2c(s1)CCC(C)C2)c1cccnc1 (stereo unspecified)	-78.9% (active)
O=C(CCc1nc2sc3c(c2c(=O)[nH]1)CCCC3)NCC(=O)Nc1ccccc1Br	-4.74%
COc1ccccc1CNS(=O)(=O)c1ccc2c(c1)NC(=O)CS2	-16.2%
O=C(CSc1ncc(-c2ccccc2)[nH]1)Nc1ccc(F)cc1F	-18.3%

Compound	activity change, negative = inhibition
O=C(Nc1ccc(F)cc1F)c1ccc2c(=O)n3c(nc2c1)CCCCC3	61.7%
O=C(CSc1ccccc1)Nc1cccc(S(=O)(=O)N2CCCCC2)c1	-4.82%
CN(C)CCCN(C(=O)c1ccc(S(=O)(=O)N2CCCCCC2)cc1)c1nc2ccc(Br)cc2s1	-66.2% (active)
CC(=O)c1cc(-c2ccccc2)[nH]c1N1CCCC1	30.4%
CCOC(=O)C(C)Sc1nnc(CSc2nc3nc(C)cc(C)n3n2)o1 (stereo unspecified)	-27.1%
COc1ccccc1Nc1nc(N)nc(CSC(=S)N2CCOCC2)n1	37.2%
CCn1c(-c2cccnc2Cl)nc2cc(C)c(C)cc21	-25.4%
COc1ccc(-c2nc3scc(CCNS(=O)(=O)c4cc(F)ccc4OC)n3n2)cc1OC	34.6%
O=S(=O)(NCC1CN(S(=O)(=O)c2ccc3c(c2)OCCO3)C1)c1c(F)cccc1F	-3.7%
COc1ccc(C2=NC3(CCCCC3)N(CC(=O)Nc3ccc(C(C)C)cc3)C2=O)cc1	-14.7%
COc1ccc(/C=C(\C#N)C(=O)OCC(=O)N(C)C2CCS(=O)(=O)C2)cc1 (stereo unspecified)	-87.3% (active)
CCOc1ccc(NC(=O)c2cc3c(=O)n(Cc4cccs4)ccc3nc2C)cc1	-12.4%
Cn1c(CCN2CCN(c3ccccn3)CC2)nc2cc(NS(=O)(=O)c3ccc(F)cc3)ccc21	-85.1% (active)
CCOc1ccc(-c2cc3nc(C4CCN(C(=O)OC(C)(C)C)CC4)c(C(=O)Nc4ccc(C(=O)OC)cc4)cn3n2)cc1	24.4%
COc1ccc(S(=O)(=O)N2CCOCC2)cc1NC(=O)CSc1ncnc2ccccc12	-109% (active)
COc1cc(OC)cc(C(=O)Nc2nnc(SCC(=O)NCC3CCCO3)s2)c1 (stereo unspecified)	-2.96%
Cc1cccc(N2CCN(C(=O)COCc3cc(-c4ccc5c(c4)OCO5)on3)CC2)c1C	10.8% and 0.0657%
Cc1cn(C2C=CC(CO)O2)c(=O)[nH]c1=O (stereo unspecified)	-30.1%
